High-throughput results as filed in PubChem BioAssay.
MbtI inh: blocks the Mycobacterium tuberculosis siderophore enzyme MbtI. P9WFX0. purified MbtI enzyme, fluorescence intensity read-out. inhibition, % (test concentration not listed). 0.89% of 100,000 active. AID 493033; in the data active = inhibition mostly above about 56%, no sharp cut-off; inactive = mostly below about 77%
MenB inh: blocks the Mycobacterium tuberculosis MenB enzyme; MenB enzyme assay, absorbance read-out; P9WNP5; inhibition, % (concentration not given with the values); AID 540299; 0.43% of 100,000 active; in the data active = inhibition above about 21%, passing the limit was not always enough
Target sequence (P9WNP5 whole entry, looked up): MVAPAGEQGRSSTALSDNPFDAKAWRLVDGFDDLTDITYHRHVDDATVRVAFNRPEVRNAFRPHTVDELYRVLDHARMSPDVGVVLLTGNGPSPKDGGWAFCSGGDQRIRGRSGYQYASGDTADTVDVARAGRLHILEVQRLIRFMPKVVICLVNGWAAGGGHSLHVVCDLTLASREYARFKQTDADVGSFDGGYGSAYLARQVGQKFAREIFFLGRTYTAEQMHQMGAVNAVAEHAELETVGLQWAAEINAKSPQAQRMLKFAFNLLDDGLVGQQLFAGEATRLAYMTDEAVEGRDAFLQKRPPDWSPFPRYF
Polio RdRp inh: poliovirus RNA polymerase inhibition; % elongation, % (compound at 16.7 µg/mL); poliovirus polymerase elongation, fluorescence polarization; stronger effect = lower value; P03300; 0.66% of 150,000 active; in the data active = % elongation below about 90%
AID504770: E. coli YBA685 growth inhibition, screen for V. cholerae RctB inhibitors | 0.27% of 130,000 active | E. coli YBA685 rctB-dependent plasmid, OD600 growth, 3 h; stronger effect = lower value | AID 504770 | z-score (no concentration beside the values); in the data active = z-score below about -2, passing the limit was not always enough
Each line names hits and unclear results; the compound was inactive in the other large screens; ! = a repeat was not active. An excerpt weighted towards active compounds, which were near 1.5% of everything screened.

O=C1C=CC(=O)N1c1ccccc1F	MbtI inh 100, AID504770 -4.7
CC1(C)CC(=O)C2=C(C1)N=C1c3ccccc3C(=O)C1C2c1ccc(O)c(O)c1 (centres undefined)	MbtI inh 85 (no result: MenB inh, Polio RdRp inh)
COc1ccccc1NS(=O)(=O)c1cccc(C(=O)Nn2cnnc2)c1	Polio RdRp inh 72
Cc1cc(C(C)(C)CC(C)(C)C)ccc1OCCOCC[N+](C)(C)Cc1ccccc1	Polio RdRp inh 94!
O=C(CO/N=C/c1ccco1)NCc1ccccc1	MbtI inh 51
CC(C)(C)NCC(O)c1ccccc1Cl (centres undefined)	MenB inh 54.7
CS(=O)(=O)NNc1nccc(-c2cccnc2)n1	MbtI inh 87.3
O=C(O)CC(CC(=O)Nc1ccccc1)c1ccccc1 (centres undefined)	none (no result: MbtI inh, MenB inh, Polio RdRp inh)
CC(Oc1ccc(F)cc1)c1n[nH]c(=S)o1 (centres undefined)	none
Cc1ccc(CNC(=O)Nc2cn(CC(C)C)c(=O)c3ccccc23)cc1	Polio RdRp inh 28 (no result: MbtI inh, MenB inh, AID504770)
COc1ccc(C(=O)Oc2csc(=S)n2C(=O)c2ccc(OC)cc2)cc1	none (no result: MbtI inh)
CC(=O)Nc1ccccc1OCCOc1ccccc1NC(C)=O	none (no result: MbtI inh, MenB inh, Polio RdRp inh)
COc1ccc2ccccc2c1/C=N/NC(=O)C1CC1	none
C=CCn1c(NC(=O)c2ccccc2)c(C(=O)OCC)sc1=S	MbtI inh 77.7
COC(=O)c1c(-c2cccs2)csc1NC(=O)c1ccc(Br)cc1	Polio RdRp inh 66 (no result: MbtI inh, MenB inh, AID504770)
O=C1c2ccccc2C(=O)c2c1oc1c3c(ccc21)OCN(C1CCS(=O)(=O)C1)C3 (centres undefined)	Polio RdRp inh 87
CC(C)(C)C(=O)NC1CCN(CC(=O)N(C2CCCCC2)C2CCCCC2)CC1	none
CCN1CCCC1CNc1nsc2ccccc12 (centres undefined)	none
Cc1cc(O)c(C=O)c2c1C(=O)Oc1c(C)c(O)c3c(c1O2)C(O)OC3=O (centres undefined)	Polio RdRp inh 66
CCOc1cc(C(=S)N2CCOCC2)ccc1OC	Polio RdRp inh 65 (no result: MbtI inh)
CCC(C)[C@@H](CO[C@@H](Cc1ccccc1)C(=O)N[C@@H](CCS(C)(=O)=O)C(=O)OC(C)C)NC[C@@H](N)CS (some centres undefined)	MbtI inh 67 (no result: AID504770)
Cc1cccc(C)c1OC(=O)C1=CN2CCS(=O)(=O)N=C2C=C1	none
O=C(COC(=O)/C=C/c1ccccc1)Nc1c(F)cccc1F	none (no result: MenB inh)
COc1ccc(-c2ccc3c(N)c(C(=O)Nc4cccc(C(F)(F)F)c4)sc3n2)cc1OC	none
O=C(CSc1nc2c(c(=O)[nH]1)CSC2)c1ccc(Cl)cc1	MbtI inh 82
O=c1[nH]c2cc(Br)cnc2[nH]1	Polio RdRp inh 66
CC1=CC(C)=NC2Nc3c(C)cc(C)cc3C(=N)C12 (centres undefined)	Polio RdRp inh 86
O=C1CC(Cc2ccccc2)C(=O)N1Cc1ccco1 (centres undefined)	MenB inh 35.8
CCOc1cc(CNc2ncn[nH]2)ccc1OCC(=O)NC(C)(C)C	AID504770 -2.5
CCn1cc(C(=O)O)c(=O)c2cc(F)c(N3CCN(C(=O)c4ccccc4F)CC3)cc21	AID504770 -3.75
OC(c1ccc(Cl)cc1)C(O)c1nc2ccccc2[nH]1 (centres undefined)	none
O=C(O)c1ccc(S(=O)(=O)Nc2ccc3oc(=O)sc3c2)cc1	MbtI inh 78 (no result: MenB inh, Polio RdRp inh)
Cc1cc(NC(=O)CSc2nnc(Cn3c(=O)sc4ccccc43)n2-c2ccccc2)no1	none
CCN(CC)c1ncc2c(=S)[nH]c(=S)[nH]c2n1	none
CC(=O)Oc1c2c(C)[nH]nc2nc2c1c(=O)n(C)c(=O)n2C	none (no result: MenB inh, Polio RdRp inh)
COc1ccc(C(=O)O)cc1NCc1ccncc1	none
Cc1cccc(N2C(=O)CSC23C(=O)N(CN2CCOCC2)c2ccccc23)c1 (centres undefined)	none
CC1CCc2sc(NC(=O)C(C)C)c(C#N)c2C1 (centres undefined)	none (no result: MbtI inh, MenB inh, Polio RdRp inh)
Cc1ccc(NC(=O)c2cc3c(Cl)nc4ccc(C)cc4c3s2)c(Cl)c1	Polio RdRp inh 63.0 (no result: MbtI inh, MenB inh, AID504770)
O=C1COc2ccc(-c3csc(=Nc4ccc(F)cc4)n3/N=C/c3ccc(O)c(O)c3)cc2N1	Polio RdRp inh 83
COc1ccc(C(=S)N2CCCCC2)cc1OC	MbtI inh 82
Oc1ccc(/C=N/n2cnn(Cc3ccccc3Cl)c2=S)c(O)c1	Polio RdRp inh 87
O=C1OCC(CO)N1c1ccccc1 (centres undefined)	Polio RdRp inh 90 (no result: MbtI inh)
COc1ccc2c(c1)c1c(c(=O)n(Cc3ccccc3)c(=O)n1CC(N)=O)n2C	none
COc1ccc(CN(CC(=O)NC2CCCC2)C(=O)Cn2nnc(-c3ccc(OC)cc3)n2)cc1	MenB inh 33
COc1cc(NC(C)C(=O)N(C)c2ccccc2)cc(OC)c1OC (centres undefined)	none
COc1cc2nc(CSc3nnc(C4CC4)n3C3CC3)[nH]c(=O)c2cc1OC	none
COC(=O)CNc1ccc(Br)cc1	none
Nc1n[nH]c2cc(=O)[nH]c(O)c12	Polio RdRp inh 5.0
COC(=O)c1ccccc1NC(=O)CSc1nnnn1-c1ccc2c(c1)OCO2	none
COc1ccc(-c2cc(C3CC3)c(C#N)c(N)c2C#N)cc1	none
CCCNC(=O)c1nc(-c2ccc(Cl)cc2)n2c1CCCCC2	none
CCc1ccc(NC(=O)/C=C/c2ccco2)cc1	none
COc1ccc(-c2ccnc(SC)n2)cc1	none (no result: MbtI inh, MenB inh, Polio RdRp inh)
COc1ccc2c(c1)nc(SCC(=O)C(C)(C)C)n2C	MbtI inh 53
CCOC(=O)c1nn(-c2ccc(OC)cc2)c(=O)c2c(N)scc12	MbtI inh 54
O=C(OCC(=O)N1CCCC1)c1cc(-c2ccco2)nc2ccccc12	none
CC(OC(=O)c1cccnc1)C(=O)Nc1ccc(Br)cc1 (centres undefined)	none
CCCCC(=O)Nc1c(-c2ccc(OC)cc2)nc2ccccn12	none (no result: MbtI inh, MenB inh, Polio RdRp inh)
CCCN(CCC)S(=O)(=O)c1cc2[nH]c(=O)c(=O)[nH]c2cc1C	none
Cc1ccc2oc(-c3ccccc3C(=O)O)cc(=O)c2c1	none (no result: MbtI inh, MenB inh, Polio RdRp inh)
COC(=O)c1ccc(CN2CCN(c3ccccc3)CC2)o1	none
CN1C(=O)S/C(=C/c2ccc(-c3ccc(C(=O)O)c(Cl)c3)o2)C1=O	none
C=CCn1c(C(C)Oc2ccc(Cl)cc2)n[nH]c1=S (centres undefined)	MbtI inh 65.2
O=C1CCCC2=C1C(c1cccs1)C1C(=O)c3ccccc3C1=N2 (centres undefined)	Polio RdRp inh 72 (no result: MbtI inh)
CC(C)Cn1cc(NC(=O)NCc2ccccc2Cl)c2ccccc2c1=O	Polio RdRp inh 41 (no result: MbtI inh, MenB inh, AID504770)
CCn1c(=S)sc2nc(C)sc21	MbtI inh 101
COc1ccc(Cl)cc1NC(=O)c1cc2c(Cl)nc3ccc(C)cc3c2s1	none
NC1=NC(=Nc2ccccc2)c2ccccc21	none (no result: MenB inh)
S=c1[nH]nc(CCCOc2ccc(Cl)cc2Cl)o1	MbtI inh 90, Polio RdRp inh 87
COc1ccc(Cn2c(=O)[nH]c3cc(C(=O)NC4CCN(Cc5ccccc5)CC4)ccc32)cc1	MenB inh 30
Cc1cc(C)n(/N=C2/C(=O)Nc3ccc(Br)cc32)c(=O)c1C#N	none
CCOC(=O)c1nn(-c2ccc(OC)cc2)c(=O)c(C#N)c1C	none (no result: MenB inh, Polio RdRp inh)
CC(C)(C)SCC(=O)O	Polio RdRp inh 84
CCOC(=O)c1sc2nc(C(F)(F)F)nn2c1C	AID504770 -2.5 (no result: MbtI inh, MenB inh, Polio RdRp inh)
O=C(N=Nc1c(O)[nH]c2ccccc12)C1C2CCCCC21 (centres undefined)	none
CN(C)CCOC(=O)c1ccc2[nH]c3c(c2c1)CSCC3	none
CCSc1cc(C(F)(F)F)nc2cc(C(C)(C)C)nn12	MbtI inh 87
